Compound activity from PubChem.
This is a sample that favours compounds with a hit; in the whole collection about 2.8% have one here.
MITF TRPM1 inh = inhibitors of MITF-dependent TRPM1 promoter reporter, primary screen, cell-based, SK-MEL-5, single point, luciferase | inhibition, % at 12.5 µM | AID 488899, 2010 | SK-MEL-5 TRPM1 promoter luciferase, 24 h | hit rate 0.83% among 330,000;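 active = mean inhibition across replicates of 60% or more, whatever share of single replicates reaches that level; inconclusive = some that reach 60%, reason not given; inactive = mean inhibition across replicates below 60%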
HIF-2a block = HIF-2a reporter inhibitors, primary screen, luminescence, 786-0 RCC cells | 786-0 RCC cells HIF-2a reporter, luciferase luminescence, overnight | hit rate 0.72% among 360,000 | inhibition, % at 18.8 µM;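 active = inhibition of the luminescence signal of 40% or more relative to plate controls, in a single-dose primary screen at 18.75 µM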
Shn3 3UTR inh = reduction of Shn3 3'UTR firefly luciferase signal, primary screen, Schnurri-3 inhibitor project, cell-based, Clone20 osteoblasts, set 2 | Clone20 osteoblast Shn3 3'UTR firefly luciferase, 24 h | inhibition, % at 12.5 µM | hit rate 0.52% among 360,000 | AID 588674, 2011;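 active = mean inhibition of at least 75% with every replicate also reaching 75%; inconclusive = mean inhibition at least 75% but some replicate below; inactive = mean inhibition below 75%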
KKLEB cytotox = cytotoxicity in KKLEB CF airway cells, primary screen, cytotoxicity control for CF NF-kB inhibitor project, cell-based, uHTS, fluorescence assay plates; KKLEB CF airway cells viability, ATPlite luminescence, overnight; hits give low values; cells stimulated with P. aeruginosa culture filtrate; activity change (cytotoxicity), % at 5 µM; hit rate 0.36% among 360,000;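 active = corrected activity change at or below -50% at 5 µM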
CF NFkB inh = inhibitors of PAF-induced NF-kB signaling, primary screen, cell-based, GFP fluorescence, uHTS; KKLEB NF-kB-GFP reporter, GFP fluorescence overnight; inhibition, % at 5 µM; hit rate 0.86% among 360,000;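 active = at least 50% inhibition at 5 µM, scaled per plate between neutral and stimulator controls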;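 also: PAF is a Pseudomonas aeruginosa culture filtrate used as stimulus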
Peg3 prom inh = Peg3 promoter-driven luciferase inhibitors, primary screen, cell-based, HeLa, luciferase luminescence. HeLa PEG-Prom luciferase reporter, overnight. inhibition, % at 20 µM. hit rate 1.7% among 360,000. AID 588405, 2011;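 active = inhibition of at least 50% at 20 µM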
A number is an active result; – = inactive; ? = inconclusive; · = not tested or not shown.

SMILES	MITF TRPM1 inh	HIF-2a block	Shn3 3UTR inh	KKLEB cytotox	CF NFkB inh	Peg3 prom inh
Cc1c(Cl)cccc1NC(=O)CCN1C(=O)C2CC=CCC2C1=O (stereo not given)	–	–	–	–	–	–
c1ccc(-c2csc(CN3CCCCC3)n2)cc1	–	–	–	–	–	–
O=C1/C(=C/c2ccc(F)cc2)SC(=S)N1CC(=O)N1CCCCC1c1cccnc1 (stereo not given)	–	–	–	–	–	103
COC(=O)c1ccccc1-n1cccc1C(=O)NP(=O)(N1CCOCC1)N1CCOCC1	–	–	–	–	–	–
CN(CC1COc2ccccc2O1)C(=O)CSc1ncccn1 (stereo not given)	–	–	–	–	–	–
Cn1ccnc1COc1ccc(/C=N/O)cc1	–	–	–	–	–	–
COCCCN1CCN(C2Cc3ccccc3Sc3ccc(Cl)cc32)CC1 (stereo not given)	–	–	–	–	–	–
CN(C)c1ccc(/C=C/c2ccc3ccccc3[n+]2C)cc1	87.8	–	–	–	–	–
C[n+]1c2n(c3ccccc31)N=C(c1ccc(-c3ccccc3)cc1)CS2	82	–	–	–	–	–
Cc1ccccc1OCCNc1cc(N2CC(C)NC(C)C2)ccc1[N+](=O)[O-] (stereo not given)	–	–	–	–	–	81
C/C(=N\Nc1nnc(-c2ccccc2)c(-c2ccccc2)n1)c1cccc([N+](=O)[O-])c1	–	–	–	-51	–	–
CCOc1ccccc1N1CC(C(=O)NCCOc2ccccc2OC)CC1=O (stereo not given)	–	–	–	–	–	–
CCCN1CCN(S(=O)(=O)c2c(C)[nH]c(C)c2C(=O)N2CCCCC2)CC1	–	–	–	–	–	–
COc1cc(CNCCc2c[nH]c3ccccc23)ccc1OCc1ccc(F)cc1	–	–	–	–	–	111.8
C#CCN(C)Cc1ccccc1	–	–	86	–	–	–
CC(C)c1ccc(-c2nnn(CCC(=O)O)n2)cc1	86.7	88.9	–	–	–	–
O=C1NCN(c2ccccc2)C12CCN(CCCC(c1ccc(F)cc1)c1ccc(F)cc1)CC2	–	–	–	–	–	82
COc1cc(/C=C2/C(=O)ON=C2c2ccccc2)ccc1O	–	53	–	–	–	–
CCOc1ccc2c(c1)C(C)=CC(C)(C)N2	–	–	–	–	–	–
Cc1ccc(NC(=O)c2oc3ccccc3c2COC(C)C)cc1S(=O)(=O)N1CCOCC1	–	–	88	–	–	–
CCOc1ccc(OCc2cccc(C(=O)Nc3ccc(CN4CCCCC4)cc3)c2)cc1	–	–	–	–	–	50
CCc1nn(CC(=O)NCCC2=CCCCC2)c(=O)c2cc3cc(F)ccc3n12	–	–	–	–	–	–
C=CCC[C@@H](Cc1ccc(F)cc1)C(=O)OC[C@H](Cc1c[nH]c2ccccc12)NC(=O)[C@H](CC=C)CC(=O)N(CCO)Cc1ccccc1	–	–	–	–	–	64
Cc1ccc2nc(-c3ccc(NC(=S)NC(=O)C(C)C)cc3)sc2c1	–	–	–	–	–	–
COc1ccc(-c2nnc(NC(=O)c3ccc(S(=O)(=O)N4CCCc5ccccc54)cc3)o2)cc1	–	–	–	–	–	53.5
SMILES	MITF TRPM1 inh	HIF-2a block	Shn3 3UTR inh	KKLEB cytotox	CF NFkB inh	Peg3 prom inh
CC(=O)c1cccc(NC(=O)N2C3CCCC2CC(NC(=O)C2CC2)C3)c1 (stereo not given)	–	–	–	–	–	–
COc1cccc(/C=N/NC(=O)Cn2cnc3c2c(=O)n(C)c(=O)n3C)c1	·	–	–	–	–	–
CC(=NNC(=S)N1CC2CCC(CC2)C1)c1ccccn1	·	–	86	–	–	–
CCN(C(C)=O)c1cnc(C=NNC(N)=S)c2ccccc12	–	–	?	–	–	53.6
C[C@]12CC[C@@H]3c4cc(O)c(O)cc4CC[C@H]3[C@@H]1CC[C@@H]2O	–	–	–	–	55	–
CN1CCN(c2ccc(-c3cc(NC=O)c4ncc(-c5ccc(F)c(Cl)c5)n4c3)cc2)CC1	·	–	–	–	–	96.4
Cc1ccc(/C=N\NC(=O)c2ccc3c(c2)OCO3)o1	–	–	–	–	–	–
Cc1ccc(NC2=CC(=O)C(=O)c3ccccc32)c(C)c1	·	–	–	–	77	–
CC1(C(=O)Nc2cccc(OC(F)(F)F)c2)Cc2c(-c3cccc(C(F)(F)F)c3)ccnc2O1 (stereo not given)	·	–	–	–	–	–
N/C(Cc1ccc(Cl)cc1)=N\OC(=O)c1ccc2ccccc2c1	–	–	–	–	–	105
CCOc1ccc(NC(=O)CSc2ccc(-c3cccnc3)nn2)cc1	–	–	–	–	–	–
COc1ccc(C(CCNCc2ccc(OC)c(OC)c2)c2ccc(F)cc2)cc1 (stereo not given)	–	–	–	–	–	–
Nc1nccnc1C(=O)OCC(=O)C12CC3CC(CC(C3)C1)C2	–	–	–	–	–	–
COc1ccc(S(=O)(=O)NCCC(=O)N2CCCN(C)CC2)cc1	–	–	–	–	–	–
Cc1sc2ncnc(Nc3ccccc3)c2c1C	–	–	·	–	–	–
Cc1nc2ncnn2c(C)c1CCC(=O)N1CCN(c2ccccn2)CC1	–	–	–	–	–	–
CNC(=O)c1[nH]cnc1C(=O)Nc1cccc(Cl)c1	–	–	–	–	–	–
COc1cccc(CNCCc2c[nH]c3ccccc23)c1OCc1ccc(F)cc1	–	–	–	–	–	105.4
C(=C\c1ccccc1)/C=N/Nc1nc(N2CCCCC2)nc(N2CCCCC2)n1	–	–	–	–	–	51.0
COC(=O)c1c(C)[nH]c(C(=O)COc2ccc3ccc(=O)oc3c2)c1C	–	–	–	–	–	–
CC1(C)CC[C@]2(C(=O)O[C@@H]3O[C@H](CO)[C@@H](O)[C@H](O)[C@H]3O)CC[C@]3(C)C(=CCC4[C@@]5(C)CC[C@H](O[C@@H]6O[C@H](C(=O)O)[C@@H](O[C@H]7OC[C@@H](O)[C@@H](O)[C@@H]7O)[C@H](O)[C@H]6O)C(C)(C)C5CC[C@]43C)[C@@H]2C1 (stereo not given in full)	–	–	–	–	–	–
CCCCN=C1NN=C(c2ccc3c(c2)OCCO3)CS1	–	–	–	–	–	–
CC1CN(c2ccc([N+](=O)[O-])c(NCCOc3ccccc3)c2)CC(C)N1 (stereo not given)	–	–	–	–	–	–
CCCN(CCC)CC(=O)Nc1cccc2c1OCO2	–	–	–	–	–	–
COc1cccc(C(=O)Nc2sc3c(c2C#N)CCN(C(C)=O)C3)c1	–	–	–	–	–	–
CCn1cc(CNCc2cn(C)nc2-c2ccc(C3CCCCC3)cc2)cn1	–	–	–	–	–	68
O=C(CN1CCN(Cc2ccccc2)CC1)N=Nc1c(O)[nH]c2ccccc12	–	–	–	–	–	52
